Source: PubChem
Shown are actives, neighbours in structure and some others; about 19% of the full set was active somewhere.
DT40 TDP1 no CPT: qHTS for Inhibitors of human tyrosyl-DNA phosphodiesterase 1 (TDP1): qHTS in cells in absence of CPT. Potency, µM (top dose mostly 46.2 µM), for inactives: at the top dose activity change, negative = growth inhibition, usual class: inhibitors. 420,000 tested, 15% active. AID 686978, 2013. DT40 Tdp1-/- hTDP1 cells, no CPT, ATP luminescence, 48 h; further: potency means the concentration at half of the fitted maximal effect; on the % scale 0 is the no-effect control and ±100 the full control effect; nearly all actives have a fitted effect of over 55% in size
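Seeded 400 DT40-hTDP1 cells/well (vehicle DMSO, no 20 nM CPT); pinned compounds; ≥48 hr at 37 °C; CellTiter-Glo luminescence as viability measure.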
TDP1 inh: blocks human tyrosyl-DNA phosphodiesterase 1. Q9NUW8. recombinant TDP1, AlphaScreen DNA substrate cleavage. Potency, µM (highest dose often 130 µM), for inactives: top-dose activity change, negative = inhibition, usual class: inhibitors. 350,000 tested, 0.28% active; further: potency means the concentration at half of the fitted maximal effect; on the % scale 0 is the no-effect control and ±100 the full control effect; nearly all actives have a fitted effect of over 40% in size
Target sequence (Q9NUW8 whole entry, looked up): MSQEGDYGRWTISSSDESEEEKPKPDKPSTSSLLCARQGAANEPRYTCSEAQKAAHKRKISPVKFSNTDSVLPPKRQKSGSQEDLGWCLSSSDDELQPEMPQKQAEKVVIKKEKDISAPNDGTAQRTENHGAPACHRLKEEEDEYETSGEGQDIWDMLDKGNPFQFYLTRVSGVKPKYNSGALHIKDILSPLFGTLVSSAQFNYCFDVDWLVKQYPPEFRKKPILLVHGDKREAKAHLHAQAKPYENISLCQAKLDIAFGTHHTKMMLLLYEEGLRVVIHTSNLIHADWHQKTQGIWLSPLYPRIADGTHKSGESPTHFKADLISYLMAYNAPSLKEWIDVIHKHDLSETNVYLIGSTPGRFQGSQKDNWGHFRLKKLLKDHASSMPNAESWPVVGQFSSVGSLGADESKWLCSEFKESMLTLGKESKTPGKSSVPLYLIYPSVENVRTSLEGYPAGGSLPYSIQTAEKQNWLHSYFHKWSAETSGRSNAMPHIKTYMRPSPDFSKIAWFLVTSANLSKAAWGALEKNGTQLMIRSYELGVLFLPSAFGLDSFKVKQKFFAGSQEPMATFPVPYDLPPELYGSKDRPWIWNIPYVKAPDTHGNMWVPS
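Enzyme-compound mixtures sat 15 min at room temperature, followed by a 5 min reaction with 15 nM final substrate and 10 min with AlphaScreen beads. Recombinant human Tdp1 was used at 1 nM final.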
DT40 TDP1 CPT: DT40-hTDP1 cell growth loss with CPT. chicken DT40 Tdp1-/-;hTDP1 cells + 20 nM CPT, ATP luminescence, 48 h. Potency, µM (highest dose often 46.2 µM), inactives show top-dose activity change, negative = growth inhibition, hits mostly inhibitors. 420,000 tested, 12% active; further: potency means the concentration at half of the fitted maximal effect; on the % scale 0 is the no-effect control and ±100 the full control effect; nearly all actives have a fitted effect of over 55% in size
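Chicken DT40 Tdp1-/- cells stably complemented with human TDP1 were seeded at 400 cells/well in medium containing 20 nM camptothecin, exposed to pin-transferred compounds, and grown at 37 °C for at least 48 hr. Viability was read as ATP luminescence.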
HepG2 tox: kills HepG2 cells in TGF-b inhibitor counter-screen | Potency, µM (top dose mostly 46.1 µM), for inactives: at the highest dose activity change, negative = cytotoxicity, usual class: cytotoxic | AID 588856 | HepG2 CAGA-GFP viability, ATP luminescence, 18 h | 410,000 tested, 0.76% active; further: potency means the concentration at half of the fitted maximal effect
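HepG2 CAGA-GFP cells (1000/well, DMEM with 1% FBS) received compound, then TGF-beta at 500 pg/mL final, and were incubated 18 hours at 37 degrees C. Viability was read by CellTiter-Glo luminescence. Media-only wells were set as complete cell-killing and DMSO as no toxicity.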
TGFb SMAD3 inh: blocks TGF-b signaling | HepG2 CAGA-GFP TGF-b/SMAD3 reporter, GFP fluorescence, 18 h; TGF-beta stimulated, 500 pg/mL final | Potency, µM (top dose mostly 46.1 µM), for the others: at the highest dose activity, negative = inhibition, usual class: inhibitors | 410,000 tested, 1.2% active; further: potency means the concentration at half of the fitted maximal effect; on the % scale 0 is the no-effect control and ±100 the full control effect; nearly all actives have a fitted effect of over 65% in size
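HEPG2 CAGA-GFP reporter cells (1000/well, DMEM with 1% FBS) received compounds, then recombinant TGF-beta at 500 pg/mL final for 18 hours at 37 degrees C. Per-cell GFP summed per well was normalised to unstimulated and stimulated DMSO controls before curve fitting.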
IL-1B inflam inh: inhibitors of inflammasome signaling (IL-1 beta secretion); AID 743279; activity change, % at 57.5 µM; THP-1 LPS/ATP IL-1B secretion, AlphaLISA, 16 h; hits give low values; 360,000 tested, 4.7% active; in the data active means activity change below about -50%; inconclusive means mostly about -30% to -49%; further: on the % scale 0 is the no-effect control and ±100 the full control effect
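THP-1 cells pretreated 1 hr with compounds (up to 57.5 uM final), then stimulated with LPS (250 ng/mL final) plus ATP (1.25 mM final); secreted IL-1B measured by AlphaLISA after 16 hr, decreased signal indicating inhibition.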
* hit, by the source's call; i = inactive; ? = inconclusive; nt = no result shown; [ ] = another dose, or the depositor's remark. Unless noted, the call rests on the fitted dose curve; in most records, active means well fitted curve in the direction sought with a large enough effect; inconclusive means small, poorly fitted or top-dose-only effect, or another doubt; inactive means no such curve, though single readings can be large; an effect the other way counts as inactive or inconclusive.

SMILES	DT40 TDP1 no CPT	TDP1 inh	DT40 TDP1 CPT	HepG2 tox	TGFb SMAD3 inh	IL-1B inflam inh
O=C(Nc1cccc(F)c1)C1CCN(S(=O)(=O)c2cccc3nsnc23)CC1	?	2.3%	?	-42.5%	?	nt
CCCOc1ccc(Oc2nc(NCC(C)C)nc(N(C)C)n2)nn1	13µM*	2.3%	?	2.7%	0.7%	nt
CC(=O)Oc1c(C)cc(Cl)cc1C(=O)Nc1ccc([N+](=O)[O-])cc1Cl	0.461µM*	-2.7%	0.517µM*	-42.1%	?	-67.1*
CCOc1cc(-c2nnc(-c3ccco3)o2)cc(OCC)c1OCC	11.6µM*	6.8%	18.4µM*	-1.7%	3.1%	-14.5
COc1ccc(C(CC(=O)N2CCCCC2)c2c(OC)cc(OC)c3c(-c4ccccc4)cc(=O)oc23)cc1 (stereo not drawn)	?	nt	?	3.6%	?	-19.0
COCCNC(=S)Nc1ccc(N2CCOCC2)c(S(=O)(=O)Nc2ccc(Cl)cc2)c1	10.3µM*	nt	?	-15.8%	-11.4%	-3.0
Cc1ccc(N(CC(=O)NCCSc2nc3ccccc3s2)S(=O)(=O)c2ccccc2)c(C)c1	25.9µM*	0.0%	?	15.4%	?	-9.3
CCc1c(C)nc(Nc2nc(C)c3ccc(OC)cc3n2)[nH]c1=O	16.4µM*	-0.7%	?	12.0%	2.8%	-76.3*
Cc1cc(N2CCN(C)CC2)nc2ccc(NC(=S)N3CCN(c4ccc(Cl)cc4)CC3)cc12	?	7.9%	9.2µM*	-9.1%	-4.2%	37.7
CCN(C(=O)CSc1nnc(-c2c[nH]c3ccccc23)n1C1CC1)C1CCS(=O)(=O)C1 (stereo not drawn)	4.9%	0.4%	7.1%	1.9%	-8.2%	43.6
Cc1ccc(NC(=O)CSc2cn(CC(=O)N3CCOCC3)c3ccccc23)cc1Cl	20.6µM*	7.7%	20.6µM*	-19.9%	?	nt
O=C(NCCCN1CCOCC1)c1cc(-c2ccc(Br)cc2)on1	-27.6%	4.7%	?	-2.3%	-11.0%	-62.4*
CCc1ccc(CNC(=O)c2cc3n(n2)CCCN(Cc2ccccc2)C3=O)cc1	?	2.0%	16.4µM*	-11.4%	?	nt
CCc1cccc(-n2c(=O)c3cccnc3n2CC(=O)NCc2ccccc2Cl)c1	?	-5.3%	?	3.7%	0.8%	nt
O=C(c1cc(F)cc(F)c1)N1CCC(c2nc(-c3ccc(S(=O)(=O)N4CCCC4)cc3)no2)CC1	?	-4.7%	?	-1.5%	?	nt
C[C@]12C(=O)N(c3ccc(Cl)cc3)C(=O)N1[C@H]1c3ccccc3OC[C@@H]1[C@H]2c1ccccc1	?	nt	?	-1.2%	4.5%	-5.8
O=S(=O)(c1cccc(C(F)(F)F)c1)N1CCC(c2nc3ccccc3[nH]2)CC1	23.1µM*	11.7%	?	7.0%	30.2%	-18.0
CCCc1nc2cccnc2n1C1CCN(C(=O)Cn2nccc2C)CC1	-19.2%	nt	5.3%[9.04 µM]	nt	nt	nt
COc1ccc(CCN2CC(C(=O)Nc3ccc(S(C)(=O)=O)cc3)CC2=O)cc1OC (stereo not drawn)	17.6%	-2.8%	0.1%	1.5%	0.0%	9.9
CCOC(=O)c1c(C)oc2ncnc(Nc3cc(C)cc(C)c3)c12	-7.7%	-3.2%	-14.6%	5.6%	6.7%	nt
C=CCNC(=S)N/N=C(\C)c1ccc(OC)cc1	?	5.9%	?	-9.4%	-0.3%	-4.9
Cc1cc(C)cc(NC(=O)CSc2nc(-c3ccccc3)c3cc(F)ccc3n2)c1	18.4µM*	-4.7%	18.4µM*	-4.6%	0.3%	nt
O=C1NN=C(c2ccc(Cl)cc2)CC1c1cccc(Cl)c1 (stereo not drawn)	16.4µM*	2.0%	29.1µM*	-5.4%	-23.7%	-13.6
COc1ccc(C(=O)NC2CC2)cc1OC1CCN(Cc2ccc(Cl)cc2)CC1	?	1.1%	?	24.7%	3.9%	i
Cc1sc2ncnc(N/N=C/c3ccc(O)cc3)c2c1C	?	5.3%	?	-4.2%	-28.4%	-11.9
SMILES	DT40 TDP1 no CPT	TDP1 inh	DT40 TDP1 CPT	HepG2 tox	TGFb SMAD3 inh	IL-1B inflam inh
O=C(NC1CCC(=O)N(CCSc2ccccc2)CC1)OCc1ccccc1 (stereo not drawn)	15.8µM*	nt	?	-28.1%	-13.0%	15.4
COc1ccc(NS(=O)(=O)c2cc(S(C)(=O)=O)ccc2C)cc1	-19.0%	-5.6%	-0.4%	-5.3%	-3.2%	-8.7
O=[N+]([O-])c1ccc(CNc2cccc(Cl)c2)s1	?	nt	?	-4.0%	?	-95.2*
COc1ccc(C2C(C(=O)Nc3ccccc3)=C(C)Nc3nc(-c4ccccc4)nn32)c(OC)c1 (stereo not drawn)	?	nt	16.4µM*	-11.6%	?	nt
Cc1cc(=O)[nH]c(SCC(=O)N2CCN(c3ccccc3)CC2)n1	-16.1%	-1.2%	-13.2%	-10.5%	nt	nt
CC(NC(=O)CN(C)CC(=O)Nc1cccc(F)c1)c1ccccc1 (stereo not drawn)	-5.9%	1.6%	-22.4%	-1.0%	-3.9%	3.8
COc1ccc(S(=O)(=O)N2CCN(C(=O)c3cccc(S(=O)(=O)N4CCCC4)c3)CC2)cc1	?	nt	-8.5%	-3.6%	-1.6%	-8.3
Cc1ccc(C)c(-c2[nH]c3c(c2-c2c(-n4cccc4)n(C)c(=O)[nH]c2=O)c(=O)[nH]c(=O)n3C)c1	11.7%	-7.8%	-6.2%	0.8%	0.1%	nt
COc1ccc(-c2sc3cc(OC)ccc3c2-c2ccc(OCCN3CCCCC3)cc2)cc1	5.8µM*	nt	4.61µM*	nt	nt	?
CCc1cccc(C)c1NC(=O)Cn1c(=O)n(-c2ccc(C)cc2)c(=O)c2c1cnn2C	-1.5%	5.9%	-17.6%	2.6%	1.2%	nt
CCCn1c(-c2ccc(OC)cc2)nc2ccccc21	3.66µM*	0.0%	2.59µM*	-3.8%	-3.3%	-17.5
Cc1cccc(NC(=O)C2CCCN(S(=O)(=O)c3c(C)noc3/C=C/N(C)C)C2)c1C (stereo not drawn)	?	9.0%	?	-4.8%	-3.9%	nt
Cc1nn(-c2ccccc2Cl)c(Cl)c1/C=N/Nc1nc2ccccc2s1	11.6µM*	8.5%	?	9.9%	-0.5%	12.1
COc1cccc(C(=O)N2CCC[C@H]2C(=O)N2CCC[C@H]2C(=O)N[C@H](C)c2ccccc2)c1	-12.9%	nt	-6.8%	nt	nt	21.3
